We go through 15 compounds from PubChem BioAssay.

The source made the active and inactive calls. Rule as the data show it: active = inhibition above about 44%; inactive = the rest.

The target of the experiment is Steroidogenic factor 1 (Homo sapiens) (UniProt Q13285). Briefly: inverse agonism at SF1 nuclear receptor – cell-based, luminescence, high throughput, counter-screen for LRH-1 inverse agonist project (AID 651614).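 Also: cells cotransfected with StAR promoter reporter and SF1 expression vector; 0% = vehicle on cells with receptor and 100% = vehicle on cells lacking receptor.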 The settings on record: cell-based SF1 luciferase reporter, at 3.6 µM, active compounds read high. Background: A counterscreen serves to expose hits that act by an unwanted route or on another target.
Chain of Steroidogenic factor 1 (Homo sapiens) (Q13285 whole entry, looked up): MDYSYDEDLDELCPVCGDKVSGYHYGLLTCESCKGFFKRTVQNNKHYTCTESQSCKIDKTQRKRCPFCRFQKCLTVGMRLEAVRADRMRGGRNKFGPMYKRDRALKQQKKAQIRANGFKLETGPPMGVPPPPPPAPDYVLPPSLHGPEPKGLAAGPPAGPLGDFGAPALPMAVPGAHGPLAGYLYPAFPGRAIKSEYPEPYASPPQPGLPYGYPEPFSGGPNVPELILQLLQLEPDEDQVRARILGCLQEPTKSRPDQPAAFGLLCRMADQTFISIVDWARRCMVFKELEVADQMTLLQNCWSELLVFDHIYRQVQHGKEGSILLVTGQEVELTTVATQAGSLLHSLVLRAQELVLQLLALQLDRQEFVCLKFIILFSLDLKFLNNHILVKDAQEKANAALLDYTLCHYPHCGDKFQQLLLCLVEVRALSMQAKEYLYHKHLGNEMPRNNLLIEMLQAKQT
`O=C1Nc2ccccc2/C1=C/c1cnc[nH]1`: the inhibition (usually the relative decrease from the control value, in per cent) is 40.8% (inactive).
Next, `CCOC(=O)[C@]12Cc3cc(OC)ccc3[C@H]1N(C1CCCCC1)C(=O)c1ccccc12`: 42.2% (inactive).
For `CCCCn1c(NC(=O)c2ccc(Br)o2)c(C(=O)OCC)c2nc3ccccc3nc21`, the inhibition is 45.6% (active).
Next, `N#Cc1ccc(NC(=S)N2Cc3ccccc3-n3nncc3C2)cc1`: 47.5% (active); `Cc1nn(Cc2ccccc2)c(C)c1C(=O)OCC(=O)Nc1ccccc1SCC#N`: 52.9% (active).
In the case of `N#CCCn1cc(C(=O)Nc2ccc([N+](=O)[O-])cc2)c(-c2ccccc2)n1` it was 41.5% (inactive); in that of `CCC(C)N1C(=O)/C(=C\c2ccc(N3CCCCCC3)cc2)C(=O)NC1=S` (stereo not given), 40.2% (inactive).
In the case of `CCOC(=O)[C@]12Cc3cc(C)ccc3[C@H]1N(C1CCCCC1)C(=O)c1ccccc12` it was 71.5% (active); in that of `CC1OC(OC2C=C3CCC4C(CCC5(C)C(c6ccc(=O)oc6)CCC45O)C3(C)CC2)C(O)C(OC2OC(CO)C(O)C(O)C2O)C1O` (stereo not given), 97.2% (active); in that of `CC[n+]1c(/C=C/C=C/c2ccc(N(C)C)cc2)sc2ccccc21`, 86.4% (active).
Regarding `N#CCCn1cc(C(=O)Nc2ccccc2Br)c(-c2ccc([N+](=O)[O-])cc2)n1`, the inhibition is 51.6% (active).
Next, `c1ccc2c(c1)[IH]c1ccccc1-2`: 64.1% (active).
In the case of `CC1=CC(O)C(O)C2(C)C1CC1OC(=O)CC3C(C)C(O)C(=O)C2C13CO` (stereo not given) it was 45.9% (active); in that of `Cc1cc(OC(=O)c2ccco2)c2c3c(c(=O)oc2c1)CCCC3`, 47.2% (active); in that of `CCOc1cc(C=O)ccc1O`, 47.9% (active).
